# Sampled rows, rich in hits. Any-hit rate of the full collection: about 0.43%.
# GAA spleen mod – qHTS Assay for Inhibitors and Activators of Human alpha-Glucosidase From Spleen Homogenate. AID 2112, 2009. human spleen homogenate, 4-MU-alpha-glucoside fluorescence. Lysosomal alpha-glucosidase (Homo sapiens), P10253. actives 0.006% (n = 240,000). Potency, µM (series often up to 79.9 µM), without a hit: at the top dose activity change, negative = inhibition, usual class: inhibitors;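 note: potency is the fitted concentration of half-maximal effect; 0% = enzyme with vehicle and -100% = no enzyme basal signal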
#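 Enzyme source: human spleen homogenate, 1 ug/well. Buffer 50 mM citric acid/K phosphate pH 5.0, 0.01% Tween-20. 4-MU-alpha-glucoside 1 mM; 37 C x 40 min; NaOH/glycine stop; fluorescence.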
# GLA inh pH 4.5 – qHTS Assay for Inhibitors of Human alpha-Galactosidase at pH 4.5; 230,000 tested, under 10 active; AID 1467, 2008; activity change, negative = inhibition, % at 105 µM; Alpha-galactosidase A (Homo sapiens), P06280; purified enzyme, 4-MU-alpha-Gal fluorescence, pH 4.5;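 note: 0% = full activity with enzyme and -100% = basal without enzyme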
# Target sequence (P06280 whole entry, looked up): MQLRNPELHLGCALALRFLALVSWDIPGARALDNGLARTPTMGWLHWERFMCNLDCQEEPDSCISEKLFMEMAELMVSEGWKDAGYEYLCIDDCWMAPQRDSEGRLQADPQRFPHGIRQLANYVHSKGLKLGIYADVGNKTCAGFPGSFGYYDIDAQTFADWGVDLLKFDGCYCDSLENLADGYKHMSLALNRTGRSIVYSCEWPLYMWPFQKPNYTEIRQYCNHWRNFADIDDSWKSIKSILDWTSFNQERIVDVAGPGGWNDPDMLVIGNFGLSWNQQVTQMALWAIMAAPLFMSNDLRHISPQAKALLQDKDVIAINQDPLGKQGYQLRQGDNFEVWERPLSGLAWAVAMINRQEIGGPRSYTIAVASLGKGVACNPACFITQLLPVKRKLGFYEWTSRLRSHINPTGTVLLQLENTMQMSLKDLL
# GAA inh – qHTS Assay for Inhibitors of Human alpha-Glucosidase as a Potential Chaperone Treatment of Pompe Disease; purified human GAA, 4-MU-alpha-glucoside fluorescence; Potency, µM (doses to about 76.9 µM), without a hit: at the top dose activity change, negative = inhibition, usual class: inhibitors; actives 0.005% (n = 200,000); AID 1466, 2008;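 note: potency is the fitted concentration of half-maximal effect; plate controls were uninhibited enzyme wells for no effect and no-enzyme background for full effect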
#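 Human alpha-glucosidase, 4 nM, pre-mixed with test compounds before 400 uM 4-methylumbelliferyl substrate; 20 min room temperature at pH 5.0. Fluorescence read after pH 10 stop; AC50 values from Hill-equation fits.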
# N370S GC mod – qHTS Assay for Inhibitors and Activators of N370S glucocerebrosidase as a Potential Chaperone Treatment of Gaucher Disease | Potency, µM (top dose mostly 59.4 µM), inactives show top-dose activity change, negative = inhibition, actives largely listed as inhibitors | AID 2101, 2009 | actives 0.092% (n = 330,000) | Lysosomal acid glucosylceramidase (Homo sapiens), P04062 | N370S GC spleen homogenate, 4MU-glucoside fluorescence;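 note: potency is the fitted concentration of half-maximal effect; 0% = full enzyme activity and -100% = no enzyme basal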
# GAA glycogen mod – qHTS Assay for Inhibitors and Activators of Human alpha-Glucosidase Cleavage of Glycogen | Lysosomal alpha-glucosidase (Homo sapiens), P10253 | recombinant GAA, glycogen substrate, Amplex Red glucose oxidase fluorescence | Potency, µM (doses to about 76.4 µM), inactives show at the top dose activity change, negative = inhibition, usual class: inhibitors | actives 0.38% (n = 300,000) | AID 2100, 2009;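 note: potency is the fitted concentration of half-maximal effect; 0% = full enzyme reaction and -100% = no-enzyme basal signal; the screen sought inhibitors and activators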
#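 Recombinant enzyme (4 nM final) with compounds titrated up to 77 uM and bovine liver glycogen (30 ug) in citrate pH 5.0, 0.01% Tween-20, 37 C 40 min. Released glucose detected by Amplex Red/glucose oxidase (Ex 573/Em 610); AC50 from Hill fits.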
# GLA spleen mod – qHTS Assay for Inhibitors and Activators of Human alpha-Galactosidase From Spleen Homogenate. Alpha-galactosidase A (Homo sapiens), P06280. human spleen homogenate, 4MU-alpha-Gal fluorescence, 40 min. Potency, µM (doses to about 80 µM), for the others: at the top dose activity change, negative = inhibition, most hits filed as inhibitors. actives 0.008% (n = 240,000). AID 2107, 2009;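 note: potency is the fitted concentration of half-maximal effect; 0% = enzyme with vehicle and -100% = no enzyme basal signal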
#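 Human spleen homogenate (1 ug) was the enzyme source, with 4-methylumbelliferyl-alpha-D-galactopyranoside (1 mM final) in pH 5.0 citrate buffer with 0.01% Tween-20. Compounds were titrated; after 40 min at 37C, NaOH/glycine stop, 4-MU fluorescence read; AC50 from Hill fits.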
# The depositor's hits bear a star; u = inconclusive; x = no result given; [ ] = dose if it differs, or a comment. Calls come from the whole dose curve; as a rule, active = well fitted curve in the direction sought with a large enough effect; inconclusive = small, poorly fitted or top-dose-only effect, or another doubt; inactive = no such curve, though single readings can be large; an effect the other way counts as inactive or inconclusive.
SMILES,GAA spleen mod,GLA inh pH 4.5,GAA inh,N370S GC mod,GAA glycogen mod,GLA spleen mod
O=C(/C=C\c1ccc(O)c(O)c1)O[C@@H]1C[C@](O)(C(=O)O)C[C@@H](O)[C@@H]1O,2%[29.1 µM],-4,x,-8%[21.6 µM],x,14%[29.1 µM]
CC(C)N(C(=O)Cn1cc(SCC(=O)Nc2ccccc2F)c2ccccc21)C(C)C,x,x,x,x,-9%[76.3 µM],x
CNC(=O)c1ccc(CSc2nc3cccnc3n2Cc2cccc(F)c2)cc1,x,x,x,x,-13%[76.3 µM],x
CCCn1c(=O)c2sccc2n2c(CCCC(=O)NCCc3ccc(Cl)cc3)nnc12,x,x,x,x,20%[76.3 µM],x
O=c1cc2c(=O)oc3cc(O)c(O)oc3c2c(O)c1O,4%,-2,-3%,-13%,8.9µM*,4%
CC(C)(C)C(=O)OCCNc1nc(-c2ccccc2)nc2ccccc12,3%,-4,-11%,0.89µM*,-1%,-9%
CCCn1cc(S(=O)(=O)c2cc(C)ccc2C)c(=O)c2cc(F)c(N3CCCCCC3)cc21,x,x,x,x,4%[76.3 µM],x
CCCCCn1c(CNC(=O)c2ccc(F)cc2)nc2ccccc21,x,x,x,x,-8%[76.3 µM],x
O=S(=O)(c1ccc(OCC(O)CN2CCN(c3ccccc3O)CC2)cc1)N1CCOCC1 (centres undefined),0%,9,-6%,19%,6.3µM*,7%
Cc1c(N=Cc2ccc(Cl)o2)c(=O)n(-c2ccccc2)n1C,2%,-24,-9%,1%,4.5µM*,5%
O=c1[nH]cc(O)c(=O)[nH]1,5%,2,-1%,-1%,5µM*,4%
COC(=O)c1ccc(Cl)cc1NC(=O)N(Cc1ccc(OC)cc1)C1CCN(C(C)=O)CC1,x,x,x,x,-6%[76.3 µM],x
Oc1ccc(/C=N/Nc2ncc(Br)cn2)c(O)c1,8%,-12,-9%,-23%,28µM*,9%
FC(F)(F)C(F)(F)C(F)(F)c1nnc2ccc(N3CCOCC3)nn12,-12%,-13,-1%,20%,2%,3%
CNc1c(N)c(=O)oc2ccccc12,-8%,3,6%,17%,-4%,0%
CC[C@H](C)[C@H](NC(=O)[C@H](Cc1ccc(O)cc1)NC(=O)[C@H](Cc1cnc[nH]1)NC(=O)[C@H](CCCNC(=N)N)NC(=O)[C@H](CC(C)C)NC(=O)[C@H](C)NC(=O)[C@H](CO)NC(=O)[C@H](Cc1ccc(O)cc1)NC(=O)[C@H](Cc1ccc(O)cc1)NC(=O)[C@H](CCCNC(=N)N)NC(=O)[C@H](C)NC(=O)[C@H](CCSC)NC(=O)[C@H](CC(=O)O)NC(=O)[C@H](CCC(=O)O)NC(=O)[C@H](C)NC(=O)[C@@H]1CCCN1C(=O)[C@H](C)NC(=O)[C@H](CC(=O)O)NC(=O)[C@H](CCC(=O)O)NC(=O)CNC(=O)[C@@H]1CCCN1C(=O)[C@H](CC(N)=O)NC(=O)[C@H](CC(=O)O)NC(=O)[C@@H]1CCCN1C(=O)[C@H](CCCCN)NC(=O)[C@H](CO)NC(=O)[C@@H]1CCCN1C(=O)[C@@H](N)Cc1ccc(O)cc1)C(=O)N[C@@H](CC(N)=O)C(=O)N[C@@H](CC(C)C)C(=O)N[C@H](C(=O)N[C@H](C(=O)N[C@@H](CCCNC(=N)N)C(=O)N[C@@H](CCC(N)=O)C(=O)N[C@@H](CCCNC(=N)N)C(=O)N[C@@H](Cc1ccc(O)cc1)C(N)=O)[C@@H](C)O)[C@@H](C)CC,-1%,x,x,0%,x,-4%
CCN(CC)S(=O)(=O)c1ccc2oc(C(=O)N(C)Cc3ccccc3)c(C)c2c1,x,x,x,x,2%[76.3 µM],x
CCCOc1ccc(-c2nc(C#N)c(NCCCn3ccnc3)o2)cc1,8%,-1,3%,-14%,31µM*,3%
O=C(Cn1cc(SCc2c(F)cccc2Cl)c2ccccc21)N1CCCC1,x,x,x,x,14%[76.3 µM],x
CCn1c(-c2ccccc2)csc1=Nc1ccc(O)cc1,x,-4,-6%,-16%,13µM*,-2%
O=C(N/N=C\c1ccccc1O)c1ccccc1O,3%,-12,x,-8%,x,4%
Cc1ccc(SCc2cc(=O)c3c(=O)n(-c4ccccc4)[nH]c3[nH]2)cc1,-2%,-15,-14%,-5%,10µM*,-4%
Cc1c(NCc2cc(Cl)cc(Cl)c2O)c(=O)n(-c2ccccc2)n1C,-2%,-4,-13%,8%,10µM*,2%
O=C(O)c1ccc(O)c(O)c1,-10%,2,-13%,11%,5µM*,-15%
COc1ccc(/C=N/Nc2nccnc2Cl)c(OC)c1,-5%,-1,7%,-6%,u,-25%
CC(C)c1ccc(O)c(N)c1,-8%,-15,2%,0%,10µM*,4%
C/C=C/OC(=O)NC(c1ccccc1)[C@]1(C(C)=O)CCOC1=O (some centres undefined),6%[17.4 µM],x,x,13%[12.8 µM],x,8%[17.5 µM]

# Screening results from PubChem.
